For 40 compounds, growth inhibition results are on record in PubChem BioAssay (NCI).

Where “and” joins values, the source holds several entries; their conditions need not be identical. Identical values can stand only once. About 79,000 compounds went through this panel and 15% of them were active in at least one assay; those are over-represented in the sample as a whole. A number with no mark means an inactive call. Rule as the data show it: active = growth inhibition above about 70%; inactive = the rest.

The first experiment in a line: NCI Yeast Anticancer Drug Screen. Data for the cln2 rad14 strain (AID 165).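 Also: 0% = growth equal to vehicle treated cultures.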 The settings on record: S. cerevisiae cln2 rad14 strain, active compounds read high; at 50.0 µM unless noted. The method in brief: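 Growth inhibition, relative to vehicle-treated controls, is the read-out. The test organism is a yeast strain with defined genetic alterations, cln2 rad14.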
For the compound `NNC(=O)CCn1[nH]c(=O)c(Cl)c(Cl)c1=O`, the growth inhibition was 12.9%.
As to `Oc1ccc(Br)cc1/C=N/c1nc2ccccc2s1.Oc1ccc(Br)cc1/C=N/c1nc2ccccc2s1.[Cu]`, the growth inhibition was 15.3%.
Consider `COc1ccccc1C(=O)NCC1CCCN2CCCCC12` (stereo not given), for which the growth inhibition is -6.5%.
`CCOC(=O)c1nnsc1N/N=C\c1ccc([N+](=O)[O-])cc1`: the growth inhibition is 12.3%.
Consider `O=C1OC(=O)C2C3CC(C(Br)C3Br)C12` (stereo not given), for which the growth inhibition was -36.5%.
As to `Cc1ccc(/C=C/C(=O)C(C)CN(C)C)cc1C` (stereo not given), the growth inhibition is 0.95%.
For the compound `CC(C)(O)CCO`, the growth inhibition is -10.7%.
In the case of `CCOC(=O)C/C(O)=C(/C=N/C(=S)NNC(C)=O)C(=O)OCC`, the growth inhibition is 2.65%.
`CC1/C(=N\O)CC2C3(C)CCC2(C(C)C(=O)O)C(=O)C13` (stereo not given): the growth inhibition is 8.55%.
As to `COc1nc(NC2OC(CO)C(O)C(O)C2O)c(C(=O)CCl)c(=O)n1C` (stereo not given), the growth inhibition was -7.45%.
As for `C/C(=N/NC(N)=S)c1c(C)[nH]c2ccccc12`, the growth inhibition was -78.8%.
On to `O=C(Nc1ccc(O)cc1)c1ccc([N+](=O)[O-])cc1`, for which the growth inhibition was 0.05%.
`CCC(SC(CC)(CC)C(=O)O)C(N)=O` (stereo not given): the growth inhibition was -23%.
With `Cc1cccc(NC(=O)Nc2ccccc2Cl)n1`, the growth inhibition is 25.7%.
As to `c1ccc(N=NC2(c3ccccc3)CC(c3ccccc3)=NN(c3ccccc3)C2NNc2ccccc2)cc1` (stereo not given), the growth inhibition was 17.7%.
In the case of `CCCOC(=O)c1ccc(O)cc1.[Cu+2]`, the growth inhibition was -34.4%.
Same read-out and setting: in the case of `O=C(O)c1ccccc1SSc1ccccc1C(=O)O` it was 4% and -26.9%; in that of `CN(C)CC1CCCCCC(CN(C)C)C1=O` (stereo not given), 0.45% and -28.4%.
For `Cc1ccc(NC(=O)c2c(Br)c(Br)c(Br)c(Br)c2C(=O)O)cc1Cl`, the growth inhibition is -22.4%.
`O=c1[nH][nH]c2ccccc12`: the growth inhibition was 13.9%.
The same measure, in the same setting: then `C=CCN1C(=O)CS/C1=N/NC(=O)C(O)(c1ccccc1)c1ccccc1`, with -25.4%; and `O=C(O)CN(CCO)CCN(CC(=O)O)CC(=O)O.[Fe+2]`, with 18.6%; and `O=C(O)CNC(=S)SCC(=O)O`, with -32.4%.
Still for that read-out and setting: then `NC(=O)Nc1ccc(/C=C\c2ccnc3ccccc23)cc1`, with -31.9%.
On to `Cc1[nH]c(=O)cc2c1[nH]c1ccccc12`, for which the growth inhibition was -44.2%.
As to `CS(=O)CCC1C(=O)OC(C(C)(C)C)N1C(=O)c1ccccc1` (stereo not given), the growth inhibition is -12.3%.
On to `O=C(Nc1cccc(I)c1)OCCCl`, for which the growth inhibition was 0.4%.
On the same count and under the same terms, in the case of `O=c1n(-c2ccccc2)c(=O)n(-c2ccccc2)c(=O)n1-c1ccccc1` it was 5%; in that of `CC(C)OC(=O)/C=C/CCCC1CCCCC1`, 2.35%; in that of `Oc1cc2c(cc1-c1cc3c(cc1O)OCO3)OCO2`, -41%.
For `CN1OC(=O)OC(C)(c2ccccc2)C1=O` (stereo not given), the growth inhibition is 0.25%.
Still for that read-out and setting: in the case of `COc1ccc(-c2nc(Sc3c([N+](=O)[O-])ncn3C)n[nH]2)cc1` it was 25.7%.
On to `Cc1cc(C(=O)O)cc(C)c1N(C)C=O`, for which the growth inhibition was 2.35%.
For `CCOC(OCC)C1(C)CC=CCC1` (stereo not given), the growth inhibition was -3.4%.
As for `CN(C)c1cccc2ccccc12`, the growth inhibition is -24.3%.
Turning to `CC1(CO)COC(C)(C)OC1`, the growth inhibition is 29.2%.
On to `COC(=O)C(CCCCCCCC(C(=O)OC)c1nc2n(c1O)C(=N)N=N2)c1nc2n(c1O)C(=N)N=N2` (stereo not given), for which the growth inhibition is 11.8%.
On to `CN1C(=O)OC2OC(C)(c3ccc(S(=O)(=O)c4ccccc4)cc3)C(=O)CC21` (stereo not given), for which the growth inhibition was -27%.
With `CC1(C)OC2OC3C(O)C(=O)OC3C2O1` (stereo not given), the growth inhibition is -20%.
As for `N#Cc1cccc2c1Nc1ccccc1S2`, the growth inhibition is 8.8%.

A short description of the next experiment: NCI Yeast Anticancer Drug Screen. Data for the bub3 strain (AID 167). Conditions: S. cerevisiae bub3 mutant strain, active compounds read high; at 50.0 µM unless noted. The method in brief:
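Inhibition values come from growth of compound-treated mutant yeast normalised to vehicle-treated controls.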
For `NNC(=O)CCn1[nH]c(=O)c(Cl)c(Cl)c1=O`, the growth inhibition is 16.9%.
As for `Oc1ccc(Br)cc1/C=N/c1nc2ccccc2s1.Oc1ccc(Br)cc1/C=N/c1nc2ccccc2s1.[Cu]`, the growth inhibition was -0.25%.
On the same count and under the same terms, in the case of `COc1ccccc1C(=O)NCC1CCCN2CCCCC12` (stereo not given) it was 0.7%; in that of `CCOC(=O)c1nnsc1N/N=C\c1ccc([N+](=O)[O-])cc1`, -19.5%.
`O=C1OC(=O)C2C3CC(C(Br)C3Br)C12` (stereo not given): the growth inhibition was -1.2%.
For `Cc1ccc(/C=C/C(=O)C(C)CN(C)C)cc1C` (stereo not given), the growth inhibition is 0.3%.
Take `CC(C)(O)CCO`: the growth inhibition is -25.9%.
As to `CCOC(=O)C/C(O)=C(/C=N/C(=S)NNC(C)=O)C(=O)OCC`, the growth inhibition is -19.6%.
As for `CC1/C(=N\O)CC2C3(C)CCC2(C(C)C(=O)O)C(=O)C13` (stereo not given), the growth inhibition was 8.9%.
Same read-out and setting: then `COc1nc(NC2OC(CO)C(O)C(O)C2O)c(C(=O)CCl)c(=O)n1C` (stereo not given), with -3.4%; and `C/C(=N/NC(N)=S)c1c(C)[nH]c2ccccc12`, with -45%.
Turning to `O=C(Nc1ccc(O)cc1)c1ccc([N+](=O)[O-])cc1`, the growth inhibition was 9.05%.
The same measure, in the same setting: then `CCC(SC(CC)(CC)C(=O)O)C(N)=O` (stereo not given), with -6%.
On to `Cc1cccc(NC(=O)Nc2ccccc2Cl)n1`, for which the growth inhibition is 13.2%.
Still for that read-out and setting: then `c1ccc(N=NC2(c3ccccc3)CC(c3ccccc3)=NN(c3ccccc3)C2NNc2ccccc2)cc1` (stereo not given), with 6.75%; and `CCCOC(=O)c1ccc(O)cc1.[Cu+2]`, with -3.05%.
Take `O=C(O)c1ccccc1SSc1ccccc1C(=O)O`: the growth inhibition is 9% and -0.65%.
Turning to `CN(C)CC1CCCCCC(CN(C)C)C1=O` (stereo not given), the growth inhibition was -10.4% and -1.65%.
On to `Cc1ccc(NC(=O)c2c(Br)c(Br)c(Br)c(Br)c2C(=O)O)cc1Cl`, for which the growth inhibition was 2.9%.
As to `O=c1[nH][nH]c2ccccc12`, the growth inhibition is 8.9%.
Consider `C=CCN1C(=O)CS/C1=N/NC(=O)C(O)(c1ccccc1)c1ccccc1`, for which the growth inhibition was -24.3%.
The same measure, in the same setting: in the case of `O=C(O)CN(CCO)CCN(CC(=O)O)CC(=O)O.[Fe+2]` it was -14.5%.
Take `O=C(O)CNC(=S)SCC(=O)O`: the growth inhibition is 5.2%.
Consider `NC(=O)Nc1ccc(/C=C\c2ccnc3ccccc23)cc1`, for which the growth inhibition is -15.9%.
Turning to `Cc1[nH]c(=O)cc2c1[nH]c1ccccc12`, the growth inhibition was 1.3%.
As to `CS(=O)CCC1C(=O)OC(C(C)(C)C)N1C(=O)c1ccccc1` (stereo not given), the growth inhibition was -0.85%.
As to `O=C(Nc1cccc(I)c1)OCCCl`, the growth inhibition is -7.55%.
In the case of `O=c1n(-c2ccccc2)c(=O)n(-c2ccccc2)c(=O)n1-c1ccccc1`, the growth inhibition was 7.45%.
Take `CC(C)OC(=O)/C=C/CCCC1CCCCC1`: the growth inhibition is 18.7%.
Turning to `Oc1cc2c(cc1-c1cc3c(cc1O)OCO3)OCO2`, the growth inhibition was -3.2%.
The same measure, in the same setting: then `CN1OC(=O)OC(C)(c2ccccc2)C1=O` (stereo not given), with 0.6%; and `COc1ccc(-c2nc(Sc3c([N+](=O)[O-])ncn3C)n[nH]2)cc1`, with 12.5%.
Turning to `Cc1cc(C(=O)O)cc(C)c1N(C)C=O`, the growth inhibition is -1.05%.
Consider `CCOC(OCC)C1(C)CC=CCC1` (stereo not given), for which the growth inhibition is 3.15%.
With `CN(C)c1cccc2ccccc12`, the growth inhibition is 6%.
Turning to `CC1(CO)COC(C)(C)OC1`, the growth inhibition is 2.75%.
As to `COC(=O)C(CCCCCCCC(C(=O)OC)c1nc2n(c1O)C(=N)N=N2)c1nc2n(c1O)C(=N)N=N2` (stereo not given), the growth inhibition is 10.2%.
On to `CN1C(=O)OC2OC(C)(c3ccc(S(=O)(=O)c4ccccc4)cc3)C(=O)CC21` (stereo not given), for which the growth inhibition is 5.65%.
Regarding `CC1(C)OC2OC3C(O)C(=O)OC3C2O1` (stereo not given), the growth inhibition was -2.6%.
As for `N#Cc1cccc2c1Nc1ccccc1S2`, the growth inhibition was 5.9%.
